Structures are written as SMILES. Records with an inconclusive call do not appear. For part of these data: Entries with a potency or affinity are not part of this list. Activity calls are given as the source filed them.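 Rule for the calls, unless noted: active = thallium flux through the channel raised or lowered by more than 3 SD from vehicle-only wells, actives on both sides; inactive = the rest.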

For experiment [1], the target named is ATP-dependent translocase ABCB1 (Homo sapiens) (UniProt P08183). In words: P-glycoprotein substrate transport blockade – cell-based (AID 377; in the data active = fluorescence slope change above about 50%). Conditions: MDR1-expressing cells, fluorescent substrate accumulation slope; stronger effect = higher value; concentration not given here.
Experiment [2] can be described thus: compounds altering viability of human ES cells (AID 493140; call rule not given here;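 note: cells exposed to compounds for four days before counting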). Conditions: human embryonic stem cell survival screen; stronger effect = higher value.
The nature of experiment [3]: compounds altering circadian rhythm period length – cell-based, LOPAC library, luminescence reporter (AID 2774; call rule not given here;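 note: values are relative to mean of DMSO wells on each plate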). The note with it: circadian reporter cells, at 7 µM, actives lie on both sides.
Experiment [4] is described as follows: compounds altering Cy5-DNA-NS3h complex signal – biochemical, LOPAC1280, artefact control for HCV NS3 helicase inhibitor project (AID 687037; call rule not given here). Conditions: Cy5-DNA-NS3h complex fluorescence interference counterscreen.
Experiment [5] relates to Aerobactin synthetase IucA (Klebsiella pneumoniae, hypervirulent). In words: biochemical IucA inhibition screen of LOPAC library by absorbance (AID 1346212; call rule not given here;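 note: 100% = no compound wells and 0% = no enzyme wells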). Conditions: IucA enzyme assay, absorbance (OD) readout; stronger effect = lower value;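 tested at 8 µM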.
Experiment [6] is described as follows: blockers of cellular phospholipid synthesis – cell-based, LOPAC library, screen 4, primary screen (AID 1347384; call rule not given here). The note with it: animal cells, phospholipid biosynthesis inhibition screen; at 10 µM.
Experiment [7] in a line: modulation of C. elegans fzo-1 (AID 1259413; call rule not given here;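 note: fzo-1 mutant C. elegans worms in liquid wells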). Conditions: C. elegans fzo-1 modulator screen, mean read-out; stronger effect = higher value.
Another experiment concerns F380Y. In words: BK channel mutant inhibitors and activators – cell-based, U2OS BacMam, thallium flux, beta subunits, selectivity assay, profiling panel (AID 1259406).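 Note: initial slope of Thallos dye fluorescence rise after thallium is added; log ratio against the mean of 0.3% DMSO vehicle wells on the same plate.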 The note with it: U2OS BacMam BK variants, at 30 µM.
In the next experiment the test system is F380Y/beta2Delta. Described as above. The note with it: U2OS BacMam BK variants, at 30 µM.
For experiment [8], the target named is Calcium-activated potassium channel subunit alpha-1 (Homo sapiens) + Leucine-rich repeat-containing protein 26 (Homo sapiens) (UniProt Q12791+Q2I0M4). The experiment is described as above. The note with it: U2OS BacMam BK variants, F380Y/Slo1WT/gamma1, at 30 µM.
The next experiment concerns R275C. The experiment is described as above. The note with it: U2OS BacMam BK variants, at 30 µM.
The next experiment relates to R275C/beta1. The experiment is described as above. The note with it: U2OS BacMam BK variants, at 30 µM.
Another experiment concerns R275C/beta2Delta. The description is as above. The note with it: U2OS BacMam BK variants, at 30 µM.
The next experiment has as its system R275C/Slo1WT/beta2. The experiment is described as above. The note with it: U2OS BacMam BK variants, at 30 µM.
The nature of experiment [9]: blockers of polyQ-driven CASP3 activation – cell-based (AID 1583). Conditions: polyglutamine-induced caspase-3 activation, cell assay; stronger effect = higher value;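 tested at 10 µM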.
Experiment [10] can be described thus: restoration of touch response, mutant HTT neurons – whole organism, C. elegans mechanosensory neurons, N-terminal huntingtin (AID 1599). The note with it: C. elegans polyQ-huntingtin mechanosensory neurons, stronger effect = higher value.
Experiment [11] in a line: glutamate transport activators, MN-1 cells, MN-1 cell line (AID 1612).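 Note: tested at 1 µM final; 0% = mean of DMSO vehicle wells on each plate; positive means more glutamate uptake than control and negative means less.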 Conditions: MN-1 motor neuron cells, stronger effect = higher value.
Experiment [12] is described as follows: GFP-Q80 aggregate reduction, neuronal-like cells, cell-based, NGF-treated PC12, GFPQ80 (AID 1614).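 Note: lower means fewer inclusions and 0 means no inclusions at all.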 Conditions: PC12 NGF-treated GFP-polyQ80 inclusion reduction.
A short description of experiment [13]: 75Q-TubH aggregate inhibition, S. cerevisiae, yeast (AID 1616). The note with it: S. cerevisiae 75Q-TubH polyglutamine aggregation suppression; stronger effect = higher value.
The test system of experiment [14] is Hepatitis C virus NS3 helicase. In words: blockers of NS3h binding to ssDNA – biochemical, fluorescence polarization, LOPAC1280 library, primary screen (AID 687035; in the data active = inhibition above about 37%). The note with it: Purified HCV NS3 helicase, Cy5-dT15 ssDNA binding fluorescence polarization; stronger effect = higher value; concentration not given here. On the technique in general: In fluorescence polarisation assays a small probe gives low polarisation when free and higher when bound to something large.

Calcium-activated potassium channel subunit alpha-1 (Homo sapiens) + Leucine-rich repeat-containing protein 26 (Homo sapiens), sequence (Q2I0M4 whole entry, looked up, one chain of several): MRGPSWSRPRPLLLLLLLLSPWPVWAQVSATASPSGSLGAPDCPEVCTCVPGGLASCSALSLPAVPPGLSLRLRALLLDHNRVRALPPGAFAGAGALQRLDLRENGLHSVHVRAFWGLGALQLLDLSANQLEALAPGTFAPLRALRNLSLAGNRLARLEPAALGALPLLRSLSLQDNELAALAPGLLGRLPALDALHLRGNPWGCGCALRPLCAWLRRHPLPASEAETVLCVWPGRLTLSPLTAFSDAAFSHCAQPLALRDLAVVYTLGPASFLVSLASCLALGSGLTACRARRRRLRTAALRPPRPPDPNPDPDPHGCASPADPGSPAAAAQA
ATP-dependent translocase ABCB1 (Homo sapiens), sequence (P08183 whole entry, looked up): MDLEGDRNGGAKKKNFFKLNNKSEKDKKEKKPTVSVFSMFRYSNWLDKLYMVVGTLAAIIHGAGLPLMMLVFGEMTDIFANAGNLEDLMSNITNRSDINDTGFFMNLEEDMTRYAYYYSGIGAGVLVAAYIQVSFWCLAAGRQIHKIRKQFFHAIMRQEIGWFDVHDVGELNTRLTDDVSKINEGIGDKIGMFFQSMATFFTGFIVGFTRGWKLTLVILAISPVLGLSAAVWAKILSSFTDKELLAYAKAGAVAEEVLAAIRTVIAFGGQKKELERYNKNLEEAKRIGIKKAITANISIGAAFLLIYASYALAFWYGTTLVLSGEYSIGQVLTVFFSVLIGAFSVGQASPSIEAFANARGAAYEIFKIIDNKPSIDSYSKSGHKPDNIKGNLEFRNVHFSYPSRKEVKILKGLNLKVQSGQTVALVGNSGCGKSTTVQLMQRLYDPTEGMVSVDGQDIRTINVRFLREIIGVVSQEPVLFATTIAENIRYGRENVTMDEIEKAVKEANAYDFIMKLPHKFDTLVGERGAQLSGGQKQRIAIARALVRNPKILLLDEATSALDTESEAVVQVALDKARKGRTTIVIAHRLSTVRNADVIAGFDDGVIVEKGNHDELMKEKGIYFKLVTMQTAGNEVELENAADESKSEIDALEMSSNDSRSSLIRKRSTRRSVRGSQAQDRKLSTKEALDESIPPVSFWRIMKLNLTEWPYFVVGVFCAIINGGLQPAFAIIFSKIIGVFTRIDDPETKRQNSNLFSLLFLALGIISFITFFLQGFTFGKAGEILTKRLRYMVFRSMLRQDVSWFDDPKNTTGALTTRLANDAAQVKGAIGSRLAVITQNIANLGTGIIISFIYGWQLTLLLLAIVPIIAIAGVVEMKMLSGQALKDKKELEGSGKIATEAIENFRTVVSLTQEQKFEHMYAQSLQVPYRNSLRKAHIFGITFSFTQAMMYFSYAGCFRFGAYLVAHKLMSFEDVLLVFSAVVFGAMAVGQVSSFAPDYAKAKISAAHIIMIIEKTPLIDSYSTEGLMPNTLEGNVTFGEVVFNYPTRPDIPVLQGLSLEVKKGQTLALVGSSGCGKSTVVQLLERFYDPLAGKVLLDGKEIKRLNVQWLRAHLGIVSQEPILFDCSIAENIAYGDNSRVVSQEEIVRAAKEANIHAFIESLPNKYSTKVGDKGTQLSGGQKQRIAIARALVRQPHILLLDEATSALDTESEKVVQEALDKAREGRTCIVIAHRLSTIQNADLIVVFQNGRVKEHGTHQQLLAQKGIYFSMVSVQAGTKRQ

Consider `CN(C)C(=O)Oc1cc(OC(=O)N(C)C)cc(C(O)CNC(C)(C)C)c1` (centres undefined), for which the fluorescence slope change in [1] is 19% (inactive). Further, the survival in experiment [2] is 12.5 (inactive).

One may read the remaining activity as the signal under treatment as a percentage of the control signal. Consider `CC[C@@H](CO)NC(=O)[C@@H]1C=C2c3cccc4c3c(cn4C)C[C@H]2N(C)C1`, for which the period change in experiment [3] is 0.11 h (inactive). Besides, the fluorescence ratio (interference) in [4] was 1 (inactive). For the same molecule, the remaining activity in [5] was 112% (inactive). Further, in [6], the call was inactive.

`CCN(CC)CCOC(=O)C(O)(c1ccccc1)c1ccccc1`: in experiment [7], the mean signal was 281 (inactive). Further, the log fold change Tl+ flux with F380Y is 0.0198 (inactive); in the experiment with F380Y/beta2Delta it was 0.0439 (inactive); in experiment [8], -0.0223 (inactive); in the experiment with R275C, -0.0214 (inactive); in the experiment with R275C/beta1, -0.0156 (inactive); in the experiment with R275C/beta2Delta it was 0.0436 (inactive). In addition, the log fold change Tl+ flux in the experiment on R275C/Slo1WT/beta2 is -0.00361 (inactive).

As for `CN1C(=O)COc2c(C(=O)NC3CN4CCC3CC4)cc(Cl)cc21` (centres undefined), the mean signal in experiment [7] was 219 (inactive). Further, the log fold change Tl+ flux in the experiment with F380Y was 0.054 (inactive); in the experiment on F380Y/beta2Delta, 0.0242 (inactive); in experiment [8], 0.0336 (inactive); in the experiment on R275C it was -0.0315 (inactive); with R275C/beta1, 0.0279 (inactive); with R275C/beta2Delta it was -0.00752 (inactive). Besides, in the experiment on R275C/Slo1WT/beta2, the log fold change Tl+ flux is -0.0098 (inactive).

With `C#CCN(C)[C@H](C)Cc1ccccc1`, in [1], the fluorescence slope change was -18.7% (inactive). The survival in experiment [2] was 12.8 (inactive). Also, in experiment [7], the mean signal is 258 (inactive). Also, the log fold change Tl+ flux in the experiment with F380Y is 0.00891 (inactive); in the experiment with F380Y/beta2Delta it was -0.0258 (inactive); in experiment [8], 0.000386 (inactive); in the experiment with R275C it was -0.00358 (inactive); in the experiment with R275C/beta1, 0.0188 (inactive); in the experiment with R275C/beta2Delta it was -0.0448 (inactive). The log fold change Tl+ flux in the experiment on R275C/Slo1WT/beta2 is -0.00101 (inactive).

For orientation: inhibition means the drop in the measured response relative to a control, in per cent. On to `COc1ccc(C(=O)N2CCCC2=O)cc1`, for which the inhibition in [9] is 15.7%; in [14] it was -3% (inactive). The same molecule came in with a rescue above control in [10] of 2.57. Further, the glutamate uptake change in [11] turned out to be 5.51%. In [12], this molecule returned an inclusion score of 2. This molecule came in with an aggregation suppression score in experiment [13] of 1.16. Besides, the period change in experiment [3] was -0.01 h (inactive). In [4], the fluorescence ratio (interference) is 0.9 (inactive). In addition, the remaining activity in [5] was 122% (inactive). For the same molecule, in experiment [6], the outcome was inactive.

As to `NC(=O)OCCCc1ccccc1`, the mean signal in [7] was 256 (inactive). The log fold change Tl+ flux with F380Y was 0.0271 (inactive); in the experiment on F380Y/beta2Delta it was 0.0735 (inactive); in experiment [8] it was -0.0246 (inactive); with R275C it was -0.0501 (inactive); in the experiment on R275C/beta1, 0.00561 (inactive); with R275C/beta2Delta, 0.00928 (inactive). Moreover, the log fold change Tl+ flux with R275C/Slo1WT/beta2 is 0.0397 (inactive).

For the molecule `Nc1ccncc1`, the inhibition in experiment [9] was -15.5%; in experiment [14], -4% (inactive). In addition, in experiment [10], the rescue above control is 26.7. Also, the glutamate uptake change in experiment [11] was -9.57%. The inclusion score in [12] is 2. In experiment [13], the aggregation suppression score amounted to 1.23. Further, the period change in experiment [3] is 0.07 h (inactive). For the same molecule, the fluorescence ratio (interference) in experiment [4] was 0.9 (inactive). In addition, in experiment [5], the remaining activity was 103% (inactive). Moreover, the molecule was called inactive in experiment [6].

As for `CC[C@]1(O)CC[C@H]2[C@@H]3CCC4=CCCC[C@@H]4[C@H]3CC[C@@]21C`, the log fold change Tl+ flux is 0.0652 (inactive) in the experiment on F380Y; -0.0162 (inactive) in the experiment with F380Y/beta2Delta; 0.141 (active) in experiment [8]; 0.0162 (inactive) in the experiment with R275C; 0.231 (active) in the experiment with R275C/beta1; 0.196 (active) in the experiment on R275C/beta2Delta. The log fold change Tl+ flux with R275C/Slo1WT/beta2 is 0.0508 (inactive).

Regarding `CN1C(=O)CN=C(c2ccccc2)c2cc([N+](=O)[O-])ccc21`, the mean signal in experiment [7] was 228 (inactive). Further, the log fold change Tl+ flux in the experiment on F380Y is 0.0275 (inactive); with F380Y/beta2Delta, 0.0676 (inactive); in [8], -0.000886 (inactive); with R275C it was -0.00261 (inactive); with R275C/beta1 it was -0.0104 (inactive); in the experiment with R275C/beta2Delta it was 0.0315 (inactive). Also, in the experiment on R275C/Slo1WT/beta2, the log fold change Tl+ flux was 0.0318 (inactive).

As to `Cc1cccc(C)c1NC(=O)CN1CCCC1=O`, the inhibition in [14] is -5% (inactive). For the same molecule, the fluorescence ratio (interference) in [4] was 1 (inactive). Besides, the remaining activity in experiment [5] is 106% (inactive). The outcome in experiment [6] was inactive.

For `c1ccc(C2CC2)c(OCC2=NCCN2)c1`, the period change in experiment [3] was -0.34 h (inactive). In addition, in experiment [14], the inhibition is -4% (inactive). Further, the fluorescence ratio (interference) in experiment [4] was 1 (inactive). Moreover, in experiment [5], the remaining activity is 98% (inactive). Further, in experiment [6], the molecule was classed as inactive.

(Values after PubChem BioAssay.)
